This is part of a sample that, as a whole, favours compounds with a hit. Of some 83,000 tested, about 20% had one in any assay.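 Assay: single dose, 48 h. Readout: percent growth (0 = no net growth; negative = cell death). Active: <10.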 A number with no mark means an inactive call. Active and inactive are the calls of the source.

The test concerns SR leukemia. Nature of the test: NCI-60 one-dose screen, 48 h (100 = growth as untreated, 0 = no growth, -100 = all killed). The conditions noted are these: 10 µM unless noted. The protocol:
Growth inhibition of the SR human tumor cell line is measured as a screen for anti-cancer activity. Cells are grown in 96 well plates and exposed to the test compound for 48 hours. Compounds are tested at a single concentration, which is 10^-5 M for most compounds. The reported endpoint is percent growth (GI% or GIPRCNT), where numbers from 0 - 100% represent growth inhibition, and numbers from -100% - 0 represent cell death. For example, a value of 40 represents 60% growth inhibition. A value of 0 means no net growth occurred over the course of the experiment. A value of -40 indicates 40% of cells at the beginning of the experiment died by the end of the experiment. A value of -100 means all cells are dead at the end of the experiment.
NCI-60 Human Tumor Cell Lines Screen was performed using the standard one-dose NCI protocol, which is described in more detail at https://dtp.cancer.gov/discovery_development/nci-60/default.htm.
Compounds with GIPRCNT values below 10 were considered active. Activity score was based on GIPRCNT using the following formula: […]
Score is 0 for GIPRCNT values of 100 or above, 50 for GIPRCNT values of 0, and 100 for GIPRCNT values of -100.
Consider `COc1cccc(-c2nn(-c3ccccc3)cc2-c2ccnc(N3CCN(C(=O)Nc4ccc(F)cc4)CC3)c2)c1`, for which the growth was 24.8%.

Turning to `O=C1C2=C(C(=O)c3c(O)cccc31)C(c1ccco1)c1sc(=O)[nH]c1S2` (stereo not given), the growth is 15.8%. On to `Clc1ccc2oc3c(NCCCN4CCOCC4)c4ccccc4nc3c2c1`, for which the growth is 1.91% (active).

With `COc1ccc(NC(=O)c2sc3nc(-c4cnccn4)cc(-c4cccs4)c3c2N)cc1`, the growth is 71.6%. As to `O=C(Nc1nc2ccc(O)cc2s1)c1cccc(C(F)(F)F)c1`, the growth is 75.7%.

In the case of `CCOC(=O)c1c(Nc2ccccc2)nn2c(N)c(C#N)c(-c3ccccc3)nc12`, the growth is 58.9%. Under `COc1ccc(-c2nc3ccc(-c4nnc(SCC(=O)Nc5ccc(C(=O)/C=C/c6ccccc6)cc5)o4)cc3[nH]2)cc1OC` stands 83.6%. `CCOC(=O)c1c(Nc2ccccc2)nn2c(N)c(C#N)c(-c3ccc(Cl)cc3)nc12`: the growth is 86.9%. `O=C(O)CCCCCN1C(=O)/C(=C/c2ccc(O)c(O)c2)SC1=S`: the growth is 107%. Under `C=C1CC[C@H]2[C@@](C)(CCC3OC(c4ccc(OCc5cn(C6CC(OC(C)=O)C(OC(C)=O)C(COC(C)=O)O6)nn5)cc4)OC[C@]32C)[C@@H]1/C=C/C1=CCOC1=O` (stereo not given in full) stands 51%; under `COc1ccc(NC2=CC(=O)C(C)=C(C)C2=O)cc1`, 82.3%; under `Cc1nc(-c2cc3ccccc3oc2=O)ccc1C(=O)/C=C/c1ccc(Cl)c(Cl)c1`, 94.9%. The figure for `O=C1c2c(c3c4cc(Br)ccc4[nH]c3c3ccc4ccccc4c23)C(=O)N1CCO` is -6.75% (active); for `COc1cc(N=Cc2sc(Nc3nccs3)nc2O)cc(OC)c1OC` it is 63.9%. As for `CS(=O)(=O)c1ccc(-c2nc3ccccn3c2-c2nc3ccc([N+](=O)[O-])cc3[nH]2)cc1`, the growth is 95.2%.

In the case of `Cc1cc(=O)oc2cc(OCCCOc3ccc(/C=C/C(=O)Nc4ccc(Cl)cc4)cc3)ccc12`, the growth was 37.7%. Under `C/C(=C(/c1ccc(Cl)cc1)c1ccc(OCCN)cc1)c1ccc(C)cc1` stands 88.6%; under `COc1cc(/C=C/C(=O)c2ccccc2)ccc1Oc1nc(NCCO)nc(N2CCOCC2)n1`, 8.72% (active). For `CCCC(=O)NC(c1ccc(N(CC)CC)cc1)c1cc(C)c2cccnc2c1O` (stereo not given), the growth is 5.57% (active). The figure for `Clc1ccc2c(NCCCn3ccnc3)c3oc4ccc(Cl)cc4c3nc2c1` is -11.2% (active). With `COc1ccc(COc2ccc(/C=C3/C(=O)Nc4cc(Cl)ccc43)cc2)cc1`, the growth was 109%.

As to `[Cl][Ru].c1ccc(-c2cc(-c3ccccn3)nc(-c3ccccn3)c2)cc1.c1ccc(-c2ccnc3c2ccc2c(-c4ccccc4)ccnc23)cc1`, the growth was -40.3% (active).

Turning to `CN(C)CCCNc1c2ccc(Cl)cc2nc2c1oc1ccccc12`, the growth is -18.8% (active). Under `Cn1cc(-c2cc(N)n3nc(-c4cn(C)c5ccc(Cl)cc45)cc3n2)c2cc(Cl)ccc21` stands 5.66% (active). Turning to `COc1ccc(C(=O)/C=C/c2ccc(Oc3nc(NCCO)nc(N4CCOCC4)n3)c(OC)c2)cc1`, the growth was 5.16% (active). Under `CC(=NNc1ncnc2ccccc12)c1ccc(S(C)(=O)=O)cc1` stands 100%.

As for `O=C1Nc2cc(Cl)ccc2/C1=C\c1ccc(OCc2ccc([N+](=O)[O-])cc2)cc1`, the growth is 87.5%. Under `CC(C)(C)Nc1nc2c(OCCc3ccccc3)cccn2c1-c1ccc(Cl)cc1` stands 1.41% (active); under `CS(=O)(=O)Nc1ccc(-c2nn(-c3ccc(S(C)(=O)=O)cc3)cc2/C=C/C(=O)c2ccc(NC(=O)CO[N+](=O)[O-])cc2)cc1`, 92.1%; under `O=[N+]([O-])c1ccc(O)c2ncccc12`, 14.6%. Under `CS(=O)(=O)c1ccc(-c2nc3ccccn3c2C=Nc2ccc(Cl)cc2)cc1` stands 96.8%; under `CCCCCCNC(=O)Oc1ccc(/C(=C(/C)c2ccccc2)c2ccc(OCCN3CCCCCC3)cc2)cc1`, -37.4% (active); under `NS(=O)(=O)c1cccc(Nc2nc(SCC(=O)c3ccc([N+](=O)[O-])cc3)nc3ccccc23)c1`, 17.5%. The figure for `OC1CCN(CCCOc2c3ccccc3nc3c2oc2ccccc23)CC1` is -3.77% (active); for `O=C(CN1CCOCC1)NNc1ncnc2ccccc12` it is 68.3%. With `N[C@@H](Cc1cn(-c2c3ccccc3nc3ccccc23)nn1)C(=O)O`, the growth was 86%.

Turning to `Cc1sc2nc(NCc3ccccc3Cl)[nH]c(=O)c2c1C`, the growth was 50.2%. Under `O=C1/C(=C/C2=Cc3ccccc3OC2)SC(=S)N1c1ccc(F)cc1` stands 97.2%; under `CC(C)(O)c1cncc(-c2ccc3ncnc(N4CCc5cc(F)c(Cl)cc54)c3c2)c1`, 18%; under `O=c1[nH]c2ccc(Cl)cc2cc1CSc1ccccc1Nc1nccc(-c2ccc(Cl)cc2)n1`, 77.2%.

These data come from PubChem BioAssay (NCI).
